TIM10 inh: growth inhibitors of isogenic TIM10 control yeast, primary screen, counter-screen for tim10-1 yeast inhibitor project, luminescence, uHTS; S. cerevisiae TIM10 strain growth, BacTiter-Glo luminescence, 24 h; inhibition, % at 10 µM; 330,000 compounds, 1.4% hits; AID 463195, 2010;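 active = inhibition of 40% or more at the single tested concentration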;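 note: wild-type TIM10 isogenic control strain grown at permissive 25 °C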
NLRP3 yeast inh: NALP3 inflammasome inhibitors in reconstituted yeast, primary screen, luminescence, uHTS; Yeast reconstituted NLRP3/ASC/caspase-1, beta-gal luminescence, 24 h; inhibition, % at 10 µM; 330,000 compounds, 0.39% hits; AID 2825, 2010;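 active = inhibition of 50% or more; inactive = inhibition below 50%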
tim10-1 inh: growth inhibitors of tim10-1 mutant yeast, primary screen, luminescence, uHTS | S. cerevisiae tim10-1 ts strain growth, BacTiter-Glo, 24 h | 330,000 compounds, 2.2% hits | inhibition, % at 20 µM | AID 463190, 2010;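 active = inhibition of at least 40%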;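 note: mutant grown at 25 °C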
SKKanGAS inh: S. pyogenes SKKanGAS growth inhibitors in kanamycin, primary screen, streptokinase expression inhibitor project, SKKanGAS strain, BacTiter-Glo luminescence; 300,000 compounds, 1.3% hits; 6 h; inhibition, % at 7.5 µM;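 active = mean replicate score, as percent of positive control median, at least 50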;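 note: strain carries kanamycin resistance gene driven by streptokinase promoter and grows in 40 µg/ml kanamycin; loss of luminescence reflects streptokinase promoter inhibition or plain growth inhibition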
PfHsp90 yeast 2: growth inhibition of PfHsp90-expressing yeast, primary screen, antimalarial PfHsp90 inhibitor project, S. cerevisiae, BacTiter-Glo luminescence, single point, set 2. inhibition, % at 9.4 µM. BacTiter-Glo ATP, 48 h; yeast lacking PDR1 and PDR3 efflux regulators. AID 504621, 2011. 310,000 compounds, 0.32% hits;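 active = every replicate shows inhibition above about 80%, whatever the replicate mean, limit read from the data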
tim23-1 inh: growth inhibitors of tim23-1 mutant yeast, primary screen, luminescence, uHTS; S. cerevisiae tim23-1 growth, BacTiter-Glo luminescence, 24 h; inhibition, % at 20 µM; 330,000 compounds, 1.3% hits;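 active = growth inhibition of the mutant yeast at or above 50%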;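 note: temperature-sensitive mutant grown at 25 °C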
Each line names hits and unclear results; the compound was inactive in the other large screens. Compounds with a hit are over-represented: about 4.5% of the library has one in this group of screens.

COc1ccc(/C=C/c2ccc3cccc(O)c3n2)c(OC)c1OC	SKKanGAS inh 105.3
O=C1c2ccc3c4c(ccc(c24)C(=O)N1c1cccc(O)c1)C(=O)N(c1cccc(O)c1)C3=O	SKKanGAS inh 65.0
Oc1ccc(CN2CCN(Cc3ccccc3)CC2)c2cccnc12	none (no result: PfHsp90 yeast 2)
O=C(O)c1ccc(N2C(=O)CC(SC(=NCc3ccc4c(c3)OCO4)Nc3ccc(F)cc3)C2=O)cc1 (stereo not given)	SKKanGAS inh 59
Cc1cc(NCc2ccccn2)n2ncc(-c3ccc(Cl)cc3)c2n1	SKKanGAS inh 82.2
Cc1cccc(OCC(=O)NCC(=O)N/N=C/c2cc(Br)cc(Br)c2O)c1	SKKanGAS inh 61.1
Cc1ccc(S(=O)(=O)N2CCCCC2)cc1NC(=O)COC(=O)c1cccn1C	none (no result: SKKanGAS inh, PfHsp90 yeast 2)
CC(=O)Nc1ncc(Sc2ccc([N+](=O)[O-])cc2)s1	none (no result: TIM10 inh, NLRP3 yeast inh, tim10-1 inh, SKKanGAS inh, tim23-1 inh)
CCN1CCCC1CN(Cc1cc2ccc(C)cc2[nH]c1=O)C(=S)Nc1ccc(F)cc1 (stereo not given)	PfHsp90 yeast 2 94
Cc1ccccc1NS(=O)(=O)c1ccc(C)c(C(=O)N2CCOCC2)c1	SKKanGAS inh 52.1
COC(=O)c1ccc(C(=O)OC)c(NC(=O)CN(C)Cc2cccc(Cl)c2Cl)c1	SKKanGAS inh 69
Cc1cc(C)c2nc(NNC(=O)c3ccc(S(=O)(=O)N4CCCC(C)C4)cc3)sc2c1 (stereo not given)	SKKanGAS inh 92
O=C(N/N=C/c1c[nH]c2ccccc12)C1CC1(c1ccccc1)c1ccccc1 (stereo not given)	SKKanGAS inh 60.4
CCCCNC(=O)c1ccc(CS(=O)(=O)c2ccc(C)cc2)o1	none
C(=C\c1ccc2ccccc2n1)/c1ccccc1	none
Cc1nn(CC(O)CN2c3ccccc3Sc3ccccc32)c(C)c1Br (stereo not given)	SKKanGAS inh 100.1 (no result: PfHsp90 yeast 2)
CCOC(=O)c1ccc2ncc(C(=O)OCC)c(NCCN3CCOCC3)c2c1	none
CC(CCc1ccccc1)NC(=O)c1cccc(F)c1 (stereo not given)	none
Cc1ccccc1N=Nc1ccc(O)c2ncccc12	SKKanGAS inh 105 (no result: TIM10 inh, NLRP3 yeast inh, tim10-1 inh, tim23-1 inh)
CC(C)=CCC12Oc3cc(O)ccc3C1(O)Oc1cc3c(c(O)c1C2=O)C=CC(C)(C)O3 (stereo not given)	SKKanGAS inh 105.0 (no result: PfHsp90 yeast 2)
Oc1ccccc1/C=N/Nc1nc2ccccc2o1	SKKanGAS inh 106.0
CCOC(=O)c1cnc(-n2nc(C)cc2C)nc1NNc1cc(-c2ccccc2)nc(C)n1	SKKanGAS inh 103 (no result: PfHsp90 yeast 2)
COc1ccc(NC(=O)c2cccc(-c3ccc(O)cc3)c2)cn1	SKKanGAS inh 53
N#Cc1ccsc1NC(=O)c1cccc([N+](=O)[O-])c1	none
COc1ccc(OC)c(/C=N/n2c(-c3n[nH]c4c3CCC4)n[nH]c2=S)c1	SKKanGAS inh 50.3
Cc1ccc(OC(=O)c2sc3ncn(C)c(=O)c3c2C)cc1	SKKanGAS inh 77.9
COc1cc([N+](=O)[O-])cc(/C=C2/SC(=S)N(Cc3ccccc3)C2=O)c1O	none (no result: TIM10 inh, NLRP3 yeast inh, tim10-1 inh, tim23-1 inh)
Cc1[nH]c(-c2ccccn2)nc(=S)c1Cl	SKKanGAS inh 88.2
O=c1[nH]c(=O)n([C@H]2C[C@H](O)[C@@H](CO)O2)cc1F	SKKanGAS inh 92 (no result: TIM10 inh, NLRP3 yeast inh, tim10-1 inh, tim23-1 inh)
O=C(Nc1nnc(CCc2ccccc2)s1)c1ccco1	none
CCn1c(SCC(=O)NC2CCCCC2)nnc1C(CO)NC(=O)c1ccccc1 (stereo not given)	none
CC(=O)NC(=S)NNC(=O)C(c1ccccc1)c1ccccc1	SKKanGAS inh 80
CC(=O)N1CCOc2ccc(S(=O)(=O)N3CCCCC3)cc21	none
CC1CCc2nc(NC(=O)C3CC3)sc2C1 (stereo not given)	none
Cc1cc(C)c(C)c(OCCCOc2cccc3cccnc23)c1	SKKanGAS inh 61
CCOC(=O)CS(=O)(=O)c1ccccc1	none
O=C(Nc1ccc(C(=O)NCc2ccccc2)cc1)C1=CSCCO1	none
O=S(=O)(NC(=NCc1ccccc1)c1ccccc1)c1ccc(Br)cc1	SKKanGAS inh 52
COC(=O)CN1C(=O)[C@H]2[C@@H](/C=C/c3ccccc3)N3C(=O)CN(Cc4ccccc4)C(=O)[C@@]3(C)[C@H]2C1=O	none
Clc1ccc(-c2csc(N3CCc4ccccc4C3)n2)cc1	SKKanGAS inh 56
c1ccc(C2Nc3cccc4cccc(c34)N2)cc1	none
O=S(=O)(NCCN1CCOCC1)c1ccc(F)c(Cl)c1	none
COc1ccc(N=Nc2cc(-c3ccccc3)ccc2O)cc1	SKKanGAS inh 56
Cc1ccc(-c2c(C#N)c(N)n3c(nc4ccccc43)c2C#N)cc1	SKKanGAS inh 52 (no result: PfHsp90 yeast 2)
NS(=O)(=O)c1ccc(CNS(=O)(=O)c2cc(C(=O)O)ccc2Cl)cc1	none
CC(C)Oc1ccc(C(=O)Nc2nnc(C3=COCCO3)o2)cc1	SKKanGAS inh 72.7
Cc1ccc(C)c(NC(=O)COC(=O)CCNC(=O)c2ccco2)c1	none (no result: SKKanGAS inh)
Nc1nc(CN2CCC(Cc3ccccc3)CC2)nc(Nc2ccccc2)n1	SKKanGAS inh 50
Cn1c(SCC(=O)NC2(C#N)CCCCC2)nnc1-c1cccnc1	SKKanGAS inh 54
COc1ccccc1NC(=O)Cc1csc(NC(=S)Nc2ccc(C)cc2)n1	SKKanGAS inh 58
O=C(NCc1ccc2c(c1)OCO2)c1ccc(Br)cc1	PfHsp90 yeast 2 89
COc1ccc(C2=CC(c3cc(OC)c(OC)c(OC)c3)NC(=S)N2)cc1 (stereo not given)	none
c1ccc(C(c2c[nH]c3ccccc23)c2c[nH]c3ccccc23)nc1	SKKanGAS inh 76
COc1ccc(CC(=O)NCCS(=O)(=O)N2CCN(c3ccc(F)cc3)CC2)cc1OC	none
COc1ccc(NC(=O)CN2C(=O)c3ccccc3S2(=O)=O)cc1S(=O)(=O)N1CCOCC1	none (no result: SKKanGAS inh, PfHsp90 yeast 2)
CC(C)n1nc(C(=O)Nc2nnc(SCc3c(Cl)cccc3Cl)s2)c2ccccc2c1=O	SKKanGAS inh 64
COc1ccc(NC(=O)c2nc3nccc(C)n3n2)cc1S(=O)(=O)N1CCOCC1	none (no result: SKKanGAS inh)
CCCCCCOc1ccc(N2C(=O)CC(N(CCc3ccc(S(N)(=O)=O)cc3)C(C)=O)C2=O)cc1 (stereo not given)	none
CN(C)C(=O)N1CCN(S(=O)(=O)c2ccc3ccccc3c2)CC1	none
O=C(NCC1CCCO1)c1cc2c([nH]c3ccccc32)c(-c2cccc(Cl)c2)n1 (stereo not given)	SKKanGAS inh 50
Cc1onc(-c2c(F)cccc2Cl)c1C(=O)NCc1ccc2c(c1)OCO2	SKKanGAS inh 59

Source: PubChem
